# The campaign covered roughly 57,000 […]. About 2,900 (5.1%) were called active. No stated cut-off is given here; in the data, active = GI50 up to about 1.1 µM and inactive = higher. These entries were drawn from the full list. Measured potencies and affinities stand elsewhere.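 96-well plates; 48 h exposure; 5 concentrations. Endpoints by linear interpolation between flanking doses. Not reached: highest tested concentration assigned. GI50 marks 50% less growth.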
# Tested on: SNB-19
# Assay: NCI tumour cell line growth inhibition, 48 h
row,Substance,GI50 [µM]
1,"[Bis(aminomethyl)ethylmethylsilane]tetrachloroplatinum(IV), CHEMBL2146192",5.37
2,"[Bis(aminomethyl)tetramethylenesilane]tetrachloropaltinum(IV), CHEMBL2146189",12.9
3,"[Bis(aminomethyl)diethylsilane]tetrachloroplatinum(IV), CHEMBL2146203",4.05
4,"[Bis(aminomethyl)tetramethylenesilane]dichloropaltinum(II), CHEMBL2146205",47.5
5,"mu-(1,7-nanodiamine-N,N')bis-(cis-aminedichloroplatimum (II)), CHEMBL2146215",39.1
6,"[Bis(aminomethyl)pentamethylenesilane]dichloropaltinum(II), CHEMBL2146202",2.79
7,"[Bis(aminomethyl)dimethylsilane]tetrachloroplatinum(IV), CHEMBL2146190",8.77
8,"CISPLATIN, CHEMBL11359",3.19
9,"[Bis(aminomethyl)pentamethylenesilane]tetrachloropaltinum(IV), CHEMBL2146204",8.02
10,"cis-Bis[[(trimethylsilyl)methyl]amino]tetrachloroplatinum(IV), CHEMBL2146191",12.4
11,"[Bis(aminomethyl)dimethylsilane]dichloroplatinum (II), CHEMBL2146201",24.4

# — ChEMBL document CHEMBL1201862, “PubChem BioAssay data set” (2004)
